Screening results deposited in PubChem by Broad Institute.
Only a selection was taken, and hits are over-represented in it overall.
IDE exosite inh: displaces the probe from the exo-site of human IDE. hit rate 6.3% among 17,000. purified IDE, FL-6b probe fluorescence polarization; active compounds read low. z-score at 20 µM. P14735;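 active = z-score of -3 or lower, meaning strong loss of probe binding signal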;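 note: His-tagged human IDE residues 42-1019 made in E. coli with 30 nM FL-6b probe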
Target sequence (P14735 42-1019 limits assumed): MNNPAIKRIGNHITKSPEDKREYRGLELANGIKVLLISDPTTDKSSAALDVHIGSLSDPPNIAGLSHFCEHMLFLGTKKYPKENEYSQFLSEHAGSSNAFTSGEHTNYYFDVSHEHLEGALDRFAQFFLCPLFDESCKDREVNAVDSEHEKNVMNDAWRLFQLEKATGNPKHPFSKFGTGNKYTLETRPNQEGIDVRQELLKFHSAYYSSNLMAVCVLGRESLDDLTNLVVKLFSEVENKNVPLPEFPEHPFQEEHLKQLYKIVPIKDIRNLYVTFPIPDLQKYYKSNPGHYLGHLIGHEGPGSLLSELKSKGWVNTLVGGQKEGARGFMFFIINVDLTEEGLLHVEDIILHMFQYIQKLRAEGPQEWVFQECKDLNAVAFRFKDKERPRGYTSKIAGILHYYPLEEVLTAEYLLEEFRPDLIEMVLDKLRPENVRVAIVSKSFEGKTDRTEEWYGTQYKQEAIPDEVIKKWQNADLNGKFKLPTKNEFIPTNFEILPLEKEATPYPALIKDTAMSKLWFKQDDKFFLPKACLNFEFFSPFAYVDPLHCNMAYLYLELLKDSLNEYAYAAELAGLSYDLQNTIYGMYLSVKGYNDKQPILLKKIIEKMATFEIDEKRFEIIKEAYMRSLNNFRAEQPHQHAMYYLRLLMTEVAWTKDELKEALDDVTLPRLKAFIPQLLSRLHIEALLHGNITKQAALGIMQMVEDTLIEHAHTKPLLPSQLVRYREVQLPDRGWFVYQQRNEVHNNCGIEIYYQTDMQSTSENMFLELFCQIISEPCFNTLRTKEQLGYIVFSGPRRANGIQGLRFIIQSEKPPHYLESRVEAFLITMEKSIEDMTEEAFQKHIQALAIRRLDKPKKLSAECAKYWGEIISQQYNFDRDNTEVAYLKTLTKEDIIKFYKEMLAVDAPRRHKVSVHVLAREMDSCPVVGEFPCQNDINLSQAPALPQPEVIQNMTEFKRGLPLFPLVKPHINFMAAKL
Each line names hits and unclear results; the compound was inactive in the other large screens.

Cc1ccc(-c2ccc([C@H]3[C@@H](CO)N4C(=O)CN(C(=O)Nc5cccc(F)c5)C[C@@H]34)cc2)cc1	none
COc1ccc(-c2ccc([C@H]3[C@@H](CO)N(C(=O)C4CC4)[C@H]3C#N)cc2)cc1	none
O=S(=O)(c1ccccc1F)N1CCCCN2[C@H](C1)[C@H](c1ccc(-c3ccccc3)cc1)[C@@H]2CO	none
C/C=C/c1ccc([C@H]2[C@@H](CO)N(S(C)(=O)=O)[C@@H]2CN(CCC)C(C)=O)cc1	none
CCCNC(=O)N1CC2(C1)CN(Cc1ccc(F)cc1)[C@H](CO)c1[nH]c3cc(OC)ccc3c12	none
CN(C)C(=O)c1cccc(-c2ccc([C@@H]3[C@@H](CO)N(C(=O)C4CCC4)[C@H]3C#N)cc2)c1	none
CS(=O)(=O)N1CC(=O)N2[C@@H](CO)[C@@H](c3ccc(Br)cc3)[C@@H]2C1	none
CNC(=O)C[C@H]1CC[C@H]2[C@@H](COc3ccc(NC(=O)c4ccccc4F)cc3C(=O)N2C)O1	none
O=C(C[C@@H]1CC[C@H]2[C@@H](COC[C@H](O)CN2C(=O)Nc2cccc(F)c2)O1)NCCCN1CCOCC1	none
CC(=O)N1CC(=O)N2[C@H](CO)[C@@H](c3ccc(C#Cc4cccnc4)cc3)[C@H]2C1	none
O=C(Cc1ccccn1)N1CC(=O)N2[C@H](CO)[C@@H](c3ccc(C#CC4CC4)cc3)[C@H]2C1	none
OC[C@@H]1[C@@H](c2ccc(C#Cc3cccnc3)cc2)[C@@H]2CN(Cc3ccccc3F)CCCCN12	none
CCC(=O)N1CCCCN2[C@H](CO)[C@@H](c3ccc(C#Cc4cccnc4)cc3)[C@H]2C1	none
O=C(C1CC1)N1CC(=O)N2[C@H](C1)[C@@H](c1ccc(Br)cc1)[C@@H]2CO	none
CN(C)C(=O)c1cccc(-c2ccc([C@@H]3[C@@H](C#N)N(C(=O)C4CCC4)[C@@H]3CO)cc2)c1	IDE exosite inh -4.2
O=C(C1CCC1)N1CC(=O)N2[C@H](CO)[C@H](c3ccc(C#Cc4cccc(F)c4)cc3)[C@H]2C1	IDE exosite inh -10
OC[C@H]1[C@@H](c2ccc(-c3ccccc3F)cc2)[C@H]2CN(Cc3cncnc3)CCCCN21	IDE exosite inh -3.19
COc1ccccc1-c1ccccc1[C@H]1[C@@H](CO)N(C(=O)C2CCC2)[C@H]1C#N	none
O=C(c1cccc(F)c1)N1CC(=O)N2[C@@H](CO)[C@H](c3ccc(C4=CCCC4)cc3)[C@@H]2C1	none
CN1CCN(C(=O)C[C@H]2CC[C@H]3[C@@H](COC[C@H](O)CN3CC3CCCCC3)O2)CC1	none
CC(C)CC#Cc1ccc([C@@H]2[C@@H](CO)N3CCCCN(C(=O)NC4CCCC4)C[C@@H]23)cc1	none
N#C[C@H]1[C@H](c2ccc(-c3ccccc3F)cc2)[C@@H](CO)N1C(=O)C1CC1	IDE exosite inh -4.5
O=C(Cc1ccccn1)N1CC(=O)N2[C@@H](CO)[C@@H](c3ccc(C#CC4CC4)cc3)[C@@H]2C1	none
O=C(c1cccc(F)c1)N1CC2(C1)[C@H](c1ccccc1)[C@H](CO)N2C(=O)C1CCCCC1	none
CNC[C@H]1OCCCC[C@H](C)Oc2ccc(NC(=O)Nc3ccc(OC)cc3)cc2C(=O)N([C@H](C)CO)C[C@H]1C	none
COc1ccc(C#Cc2ccc([C@@H]3[C@@H](CO)N4CCCCN(Cc5ccncc5)C[C@H]34)cc2)cc1	none
COCC(=O)N1CCCCN2[C@@H](CO)[C@@H](c3ccc(C#Cc4cccnc4)cc3)[C@@H]2C1	none
COc1ccccc1NC(=O)N1CCCCN2[C@@H](CO)[C@@H](c3ccc(-c4cccc(C)c4)cc3)[C@@H]2C1	none
O=C(NC1CCCC1)N1CCCCN2[C@@H](CO)[C@H](c3ccc(-c4ccccc4)cc3)[C@@H]2C1	IDE exosite inh -3
C/C=C/c1ccc(C2[C@@H]3CN(C(=O)Cc4ccncc4)C[C@H]2N3)cc1 (some centres not stated)	none
CCC(=O)N(CC(C)C)C[C@H]1[C@H](c2ccccc2)[C@@H](CO)N1C(=O)C1CCC1	none
CCS(=O)(=O)N1CC(=O)N2[C@H](CO)[C@H](c3ccc(-c4ccc(F)cc4)cc3)[C@@H]2C1	none
COc1ccccc1NC(=O)N1CC(=O)N2[C@@H](CO)[C@@H](c3ccc(C#CC4CC4)cc3)[C@@H]2C1	none
COc1ccccc1-c1ccc([C@@H]2[C@@H](CO)N3CCCCN(C(=O)CN4CCOCC4)C[C@@H]23)cc1	IDE exosite inh -6.5
C[C@H]1CN([C@@H](C)CO)C(=O)c2ccccc2-c2ccccc2CO[C@H]1CN(C)C(=O)[C@@H]1CCCN1C	none
CC(C)CC#Cc1ccc([C@@H]2[C@H](CO)N3C(=O)CN(C(=O)NC(C)C)C[C@@H]23)cc1	none
COc1ccccc1S(=O)(=O)N(C)C[C@H]1OCc2cn(nn2)CCCC(=O)N([C@@H](C)CO)C[C@H]1C	none
COc1cccc(C#Cc2ccc([C@@H]3[C@H]4CN(C(C)=O)CC(=O)N4[C@H]3CO)cc2)c1	IDE exosite inh -3.9
Cc1ccccc1-c1ccc([C@@H]2[C@H](CO)N3CCCCN(C(=O)CN4CCOCC4)C[C@@H]23)cc1	IDE exosite inh -14
O=C(c1ccc2c(c1)OCO2)N1CC(=O)N2[C@H](C1)[C@H](c1ccc(-c3ccccc3)cc1)[C@@H]2CO	none
CCCC#Cc1ccc([C@@H]2[C@H]3CN(CC4CC4)CCCCN3[C@H]2CO)cc1	none
Cc1cccc(-c2ccc(C3[C@H]4CNC[C@@H]3N4C(=O)Nc3ccc(F)cc3)cc2)c1 (some centres not stated)	none
C/C=C/c1ccc([C@@H]2[C@@H](CO)N3C(=O)CN(C(=O)c4ccncc4)C[C@H]23)cc1	none
C[C@@H]1CCCCO[C@@H](CN(C)S(=O)(=O)c2cn(C)cn2)[C@@H](C)CN([C@H](C)CO)C(=O)c2cc(NC(=O)Nc3cccc4ccccc34)ccc2O1	none
CCCNC(=O)N1CC2(CCN(S(=O)(=O)CC)CC2)c2c([nH]c3cc(OC)ccc23)[C@@H]1CO	none
CO[C@H]1CC[C@H]2CCOc3c(C#N)cccc3C(=O)N(C)CCCC(=O)N(C)C[C@@H]1O2	none
COc1ccccc1-c1ccc([C@H]2[C@@H](C#N)N(C(=O)C3CCC3)[C@H]2CO)cc1	IDE exosite inh -5
Cc1ccccc1-c1ccc([C@H]2[C@H](CO)N3C(=O)CN(C(=O)NC4CCCC4)C[C@@H]23)cc1	IDE exosite inh -21
COCC(=O)N(C)C[C@H]1[C@H](c2ccccc2)[C@@H](CO)N1C(=O)NC(C)C	none
CCC(=O)N1CC(=O)N2[C@H](CO)[C@H](c3ccc(C#Cc4cccnc4)cc3)[C@@H]2C1	none
C[C@@H]1CN([C@@H](C)CO)C(=O)c2cc(NS(=O)(=O)c3cn(C)cn3)ccc2O[C@@H](C)CCCCO[C@@H]1CN(C)Cc1ccc2c(c1)OCO2	none
CCNC(=O)C[C@H]1CC[C@@H]2[C@H](COC[C@@H](O)CN2C(=O)C2CCCC2)O1	none
OC[C@H]1[C@@H](c2ccc(-c3ccc(F)cc3)cc2)[C@H]2CN(Cc3ccncc3)CCCCN21	none
COc1ccccc1C(=O)Nc1ccc2c(c1)C(=O)N(C)C[C@H](OC)[C@H](C)CN(C(C)=O)[C@H](C)CO2	none
O=C(C1CC1)N1CC(=O)N2[C@H](CO)[C@H](c3ccc(C#CC4CCCC4)cc3)[C@H]2C1	none
Cc1ccccc1-c1ccc([C@@H]2[C@@H](CO)N3C(=O)CN(S(C)(=O)=O)C[C@H]23)cc1	none
CCS(=O)(=O)Nc1ccc2c(c1)C(=O)N(C)[C@H]1CC[C@H](CC(=O)N3CCN(C)CC3)O[C@@H]1CO2	none
O=C(Cc1ccncc1)N1C[C@@H]2N[C@H](C1)C2c1ccc(-c2ccccc2)cc1 (some centres not stated)	IDE exosite inh -3.1
N#C[C@H]1[C@@H](c2ccc(-c3ccccc3F)cc2)[C@H](CO)N1C(=O)C1CC1	none
COc1ccc(C#Cc2ccc([C@@H]3[C@@H](CO)N4C(=O)CN(C(C)=O)C[C@@H]34)cc2)cc1	none
